About 79,000 compounds went through this panel and 15% of them were active in at least one assay; those are over-represented in the sample as a whole. Active and inactive are the calls of the source. Rule as the data show it: active = growth inhibition above about 70%; inactive = the rest.
What was measured:
[1] = NCI Yeast Anticancer Drug Screen. Data for the rad50 strain (AID 155);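 also: 0% = growth of vehicle-only cultures of the same strain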; details: S. cerevisiae rad50 strain growth inhibition; at 50.0 µM; hits give high values
How it was run: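 DNA repair mutant yeast, compound exposure, growth read-out; inhibition is taken relative to vehicle.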

[2] = NCI Yeast Anticancer Drug Screen. Data for the mec2-1 strain (AID 157); details: S. cerevisiae mec2-1 strain, at 50.0 µM, hits give high values
How it was run: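 Cells of the genetically defined mec2-1 yeast strain are incubated with test compound. Inhibition of growth is calculated against vehicle-treated controls.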

[3] = NCI Yeast Anticancer Drug Screen. Data for the sgs1 mgt1 strain (AID 161);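 also: 0% = growth of cultures given vehicle only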; details: S. cerevisiae sgs1 mgt1 strain, at 50.0 µM, hits give high values
How it was run: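 Inhibition of yeast growth, normalised to vehicle-treated controls, is reported for a strain bearing genetic alterations in DNA damage repair.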

[4] = NCI Yeast Anticancer Drug Screen. Data for the cln2 rad14 strain (AID 165);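 also: 0% = growth equal to vehicle treated cultures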; details: S. cerevisiae cln2 rad14 strain, at 50.0 µM, hits give high values
How it was run: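 The screen exposed genetically defined yeast (cln2 rad14) to test compounds and scored growth inhibition relative to vehicle-treated controls.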

[5] = NCI Yeast Anticancer Drug Screen. Data for the bub3 strain (AID 167); details: S. cerevisiae bub3 mutant strain, at 50.0 µM, hits give high values
How it was run: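 In this screen, a yeast mutant lacking normal mitotic checkpoint function is challenged with compound. Relative growth versus vehicle gives the inhibition value.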

[6] = NCI Yeast Anticancer Drug Screen. Data for the mlh1 rad18 strain (AID 175); details: S. cerevisiae mlh1 rad18 strain growth inhibition; at 50.0 µM; hits give high values
How it was run: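 Compound-treated yeast growth, normalised to vehicle controls. Strain bears defined DNA repair mutations.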

Measured: growth inhibition

CN(C)CCCNc1ccc2nnn3c4ccc(O)cc4c(=O)c1c23
inactive: [1] -4.2% | [2] 1.25% | [3] 0.9% | [4] 0.15% | [5] 2.65% | [6] 19%

COc1cccc(N2C(=O)[C@H]3[C@H]4CC(C(C)(C)C)CC[C@H]4c4c([nH]c5ccccc45)[C@H]3C2=O)c1 (some centres not stated)
inactive: [1] 1.65% | [2] -18.9% | [3] 8.25% | [4] 31.7% | [5] -9.4% | [6] -2.4%

O=C(O)CNc1ccc([N+](=O)[O-])cc1C(=O)O
inactive: [1] -1.25% | [2] -1% | [3] 2.75% | [4] 7.4% | [5] -6.7% | [6] -5.95%

O=C(NNC(=O)c1cccc2ccccc12)c1ccccc1F
inactive: [1] -16.6% | [2] -12.6% | [3] -13.9% | [4] 1.35% | [5] -11.6% | [6] -15.9%

Cn1c(=O)c2c(n(C)c1=O)n1c(=O)c3ccccc3nc1n2C
inactive: [1] 12.9% | [2] 2.3% | [3] -15.6% | [4] -7.1% | [5] -7.3% | [6] -6.55%

Cc1ccc(C)c(NC(=O)Oc2cc(C)c(Cl)cc2C(C)C)c1
active: [1] 85.8% | [2] 99.2% | [3] 98.5% | [4] 72.8% | [5] 98.5% | [6] 98.8%

O=C1CCN2C(=O)CCN12
inactive: [1] 1.1% | [2] -10.2% | [3] 18.7% | [4] 14.8% | [5] 11% | [6] 2.35%

C=CCOC(C)n1c(C)cc(=O)n(C(C)OCC=C)c1=O (configuration not stated)
inactive: [1] -56.6% | [2] -26.8% | [3] -46.6% | [4] -38.5% | [5] -44.9% | [6] -29.8%

N#CC1=CNc2ccccc2N=C1N
inactive: [1] 8.55% | [2] -4.75% | [3] 28.4% | [4] 8.55% | [5] 28.2% | [6] 24.1%

CC(=O)NCC1OCC2OC(C)(C)OC12 (configuration not stated)
inactive: [1] 3.35% | [2] -5% | [3] -11.7% | [4] -73.8% | [5] -12.1% | [6] -8.8%

CC(C)NC(=O)CC(NCc1ccccc1)C(=O)O (configuration not stated)
inactive: [1] 5.85% | [2] 6.8% | [3] 21.1% | [4] 9.5% | [5] -6.8% | [6] 10.2%

N#Cc1nc(CC(=O)/C=C/c2ccccc2)c(CC(=O)/C=C/c2ccccc2)nc1C#N
inactive: [1] 3.7% | [2] 13.7% | [3] 8.05% | [4] 16.3% | [5] 1.3% | [6] 21.3%

O=C(O)C(c1ccccc1)C(O)C1CCCCC1 (configuration not stated)
inactive: [1] 0.8% | [2] -1.75% | [3] -1.15% | [4] -13.1% | [5] -8.1% | [6] 4.5%

COc1ccc(Cl)cc1Cl
inactive: [1] 6.8% | [2] -6.45% | [3] -98% | [4] 14.2% | [5] 14.1% | [6] 26.6%

CN(C)Cc1cc(C(=O)/C=C/c2ccccc2Cl)cc(CN(C)C)c1O
inactive: [1] -47% | [2] -22.6% | [3] -27.4% | [4] -43.9% | [5] 3.9% | [6] -31.1%

CCCCCCCCCCCCCCCCCCOC(=O)C1CCCN1 (configuration not stated)
inactive: [1] -10% | [2] 22.9% | [3] 12.8% | [4] 3.15% | [5] 12.4% | [6] 8.6%

O=C(NC(c1ccccc1)c1cccs1)c1cccs1 (configuration not stated)
inactive: [1] -2.95% | [2] -4.45% | [3] 1.05% | [4] -38.4% | [5] 30.1% | [6] 3.95%

CCOC(=O)/C(N=Nc1ccc(O)cc1)=C(\C)O
inactive: [1] -6.4% | [2] 28.4% | [3] 17.7% | [4] 24.9% | [5] -1.2% | [6] -0.65%

CC1C(O)CC23COC(=O)C2=CCCC3C1(C)CCC1COC(=O)C1 (configuration not stated)
inactive: [1] -5.05% | [2] -21.9% | [3] 17.9% | [4] 5.85% | [5] -10.4% | [6] 7.45%

CCOc1c(N=Nc2ccc(OC)cc2)c(C)nn1C(N)=S
inactive: [1] -12.5% | [2] -1.5% | [3] 2.85% | [4] -48.7% | [5] 9.75% | [6] 15.2%

COC(=O)Cc1cccnc1
inactive: [1] -3.3% | [2] -6.85% | [3] -11.3% | [4] -0.55% | [5] 0.05% | [6] 12.7%

O=C(Cl)c1ccc2c(c1)C(=O)NC2=O
inactive: [1] -6.55% | [2] -12.1% | [3] -19.4% | [4] 8.95% | [5] -5.95% | [6] -16.4%

CCC(CC)(CO)CO
inactive: [1] 8.75% | [2] -5.75% | [3] -4.3% | [4] 16.1% | [5] -0.55% | [6] -1.55%

O=c1[nH]c2cc(Cl)ccc2nc1/C(=N\O)C(O)c1cccc([N+](=O)[O-])c1 (configuration not stated)
inactive: [1] 6.7% | [2] -9.55% | [3] -7.75% | [4] 11.9% | [5] -5.1% | [6] -13.2%

Cc1cccc(C)c1NCC(=O)NN
inactive: [1] 9.5% | [2] 6.05% | [3] 0.85% | [4] -22.9% | [5] 5.85% | [6] 8.55%

CCOc1ccc(NC(=S)N/C=C(/C#N)C(N)=O)cc1
inactive: [1] -13.6% | [2] -26.4% | [3] -15.3% | [4] -14.2% | [5] -16.9% | [6] -3.5%

Cc1ccc(S(=O)(=O)Nc2ccc3ncsc3c2[N+](=O)[O-])cc1
active: [1] 97.2% | [2] 98.7% | [3] 98.3% | [4] 98.2% | [5] 98% | [6] 98%

O=c1cc(CNC2CC3CCC2C3)[nH]c(=O)[nH]1 (configuration not stated)
inactive: [1] 7.35% | [2] -1.2% | [3] -4.25% | [4] -3.45% | [5] 0.2% | [6] -0.2%

N#CCCOCCNCCSC(=O)c1ccccc1
inactive: [1] 36.8% | [2] 4.05% | [3] 12.4% | [4] 6.65% | [5] 8.45% | [6] 4.25%

O=C(O)CC(C(=O)O)=C1CCCCC1
inactive: [1] 11.8% | [2] 13.4% | [3] 0.5% | [4] 8.15% | [5] 8.75% | [6] -0.3%

CCCCCCCC(=O)OCC1OC(n2cc(F)c(=O)[nH]c2=O)C(NC(=O)OCc2ccccc2)C(OC(=O)CCCCCCC)C1O (configuration not stated)
inactive: [1] 20.2% | [2] 4.05% | [3] 13.4% | [4] 14.3% | [5] 0.35% | [6] 38.3%

Cc1nc2ccccc2c(=O)n1/N=C\c1ccc2c(c1)CCC2
inactive: [1] -1.7% | [2] -5.5% | [3] 15.8% | [4] 18.2% | [5] 23% | [6] 29.1%

CCOC(=O)C1(C(=O)OCC)C2C=CC(C2)C1C(=O)OC (configuration not stated)
inactive: [1] -0.65% | [2] -2.4% | [3] 15.8% | [4] -60.3% | [5] 8.45% | [6] 8.3%

Cc1nn(-c2ccc([N+](=O)[O-])cc2)c2c1C(C)(C)C(C#N)=C(N)O2
inactive: [1] -9.9% | [2] -6.7% | [3] -3.5% | [4] -3.55% | [5] 0.65% | [6] 6.95%

CC1CCC2(CC1)OC(C)C(C)O2 (configuration not stated)
inactive: [1] 20.1% | [2] -2.4% | [3] 4.9% | [4] -34.6% | [5] 28.8% | [6] 10.7%

CCOC(=O)C1=C(C(=O)c2ccccc2)C(c2ccc(Cl)cc2Cl)C(C(=O)c2ccccc2)=C(C(=O)OCC)N1
inactive: [1] -11.3% | [2] -8.2% | [3] -16.6% | [4] -3.45% | [5] -9% | [6] -1.5%

Cc1cccc(C)c1NC(=O)CCC(=O)CC(=O)C(C)C
inactive: [1] -2.6% | [2] -4.85% | [3] -6.2% | [4] 2.55% | [5] 7.25% | [6] -13.1%

COCCN(C(=O)c1ccccc1)C1CCC2(SCCS2)c2[nH]c3ccccc3c21 (configuration not stated)
inactive: [1] 16.1% | [2] 14.6% | [3] 3.75% | [4] -35.2% | [5] -1.75% | [6] 41%

CCC(CC)C1CC[N-]CC1.CCC(CC)C1CC[N-]CC1.CCC(CC)C1CC[N-]CC1.CCC(CC)C1CC[N-]CC1.N#C[S-].N#C[S-].[Co]
inactive: [1] 16.4% | [2] 15.1% | [3] 3.1% | [4] 13.8% | [5] 19.4% | [6] 29.7%

CCOC(C)=C(C#N)C#N
inactive: [1] 8.9% | [2] -9.4% | [3] 8.95% | [4] -7.85% | [5] -10.2% | [6] 4.9%

S=c1sc2c(Cl)nc(Cl)nc2n1-c1ccccc1
inactive: [1] -17.2% | [2] -4.95% | [3] -13.6% | [4] -1% | [5] 9.65% | [6] -11.2%

COc1ccc(/C=N/NC(=O)c2ccccc2OC)cc1
inactive: [1] 1.85% | [2] 19.6% | [3] 29.9% | [4] -11.5% | [5] -10.8% | [6] 36.1%

Source: PubChem BioAssay (NCI)
